From PubChem BioAssay AID720504 (National Center for Advancing Translational Sciences (NCATS), 2013)
Out of some 360,000 compounds screened, about 10,000 (2.8%) were called active. Not shown: some 4% with an inconclusive outcome. The call rests on the fitted dose curve; in most records, active means well fitted inhibition curve with a large enough effect; inconclusive means small, poorly fitted or top-dose-only effect; inactive means flat fitted curve, though single readings scatter. The full list was thinned out, with actives kept by preference.
Further: nearly all actives have a fitted effect of over 65% in size.
On the % scale 0 is the no-effect control and ±100 the full control effect; potency means the concentration at half of the fitted maximal effect.
Wherever max response, negative = inhibition is given: series mostly up to about 57 µM.

The compounds below were run against Serine/threonine-protein kinase PLK1 (Homo sapiens) (UniProt P53350) (assay: qHTS for Inhibitors of PLK1-PDB (polo-like kinase 1 - polo-box domain): Primary Screen). Conditions: Plk1 PBD binding of FITC phosphopeptide, fluorescence polarization.
Serine/threonine-protein kinase PLK1 (Homo sapiens), sequence (P53350 whole entry, looked up, the tested form may be a part): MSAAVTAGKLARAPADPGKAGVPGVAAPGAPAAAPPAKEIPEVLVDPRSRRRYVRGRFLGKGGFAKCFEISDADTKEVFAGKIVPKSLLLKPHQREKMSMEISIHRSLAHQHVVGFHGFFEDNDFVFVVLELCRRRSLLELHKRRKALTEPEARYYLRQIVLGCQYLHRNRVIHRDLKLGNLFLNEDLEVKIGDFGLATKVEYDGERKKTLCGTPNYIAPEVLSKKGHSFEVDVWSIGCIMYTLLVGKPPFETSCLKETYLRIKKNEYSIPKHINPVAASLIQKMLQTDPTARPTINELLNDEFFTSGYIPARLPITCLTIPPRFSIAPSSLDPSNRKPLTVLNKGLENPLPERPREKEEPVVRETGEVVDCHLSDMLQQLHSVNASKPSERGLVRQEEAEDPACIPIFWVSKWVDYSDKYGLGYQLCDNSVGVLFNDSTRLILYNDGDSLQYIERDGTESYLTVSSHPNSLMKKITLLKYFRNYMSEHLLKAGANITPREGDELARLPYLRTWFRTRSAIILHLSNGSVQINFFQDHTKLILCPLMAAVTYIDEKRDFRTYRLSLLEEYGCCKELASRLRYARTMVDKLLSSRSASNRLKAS
`Cc1nc2ccc(NC(=S)N3CCC(C)CC3)cc2nc1C` was tested, and the max response, negative = inhibition was 0.665% (inactive). `CCOc1ccc(/C=N/NC(=O)CSc2ccccn2)cc1O` was tested, and the max response, negative = inhibition was -2.2% (inactive). In the case of `C=C1C(=O)OC2C1CCC(C)=CCCC1(C)OC21` (centres undefined), the max response, negative = inhibition is reported as -24.4% (inactive). For `CCOC(=O)C1(C)CCCN(C(=O)c2ccc(F)c(Cl)c2)C1` (centres undefined), the max response, negative = inhibition was -9.56% (inactive). With `COc1ccc(NC(=O)C2(C)Cc3c(-c4cccc(NC(C)=O)c4)ccnc3O2)cc1` (centres undefined) the max response, negative = inhibition was 1.6% (inactive). `CCOC(=O)C(=Cc1ccccc1)C(=O)c1ccccc1` was tested, and the max response, negative = inhibition was -10.7% (inactive). For `CCS(=O)(=O)C1=NSC2=NC(=O)/C(=C\c3ccc(OS(=O)(=O)c4ccccc4)cc3)C(=N)N21`, the Potency was 29.9 µM (active). For `COc1ccc2cc1Oc1ccc(cc1)C[C@H]1c3cc(c(OC)cc3CCN1C)Oc1c(O)c(OC)cc3c1[C@H](C2)N(C)CC3`, the max response, negative = inhibition was -6.01% (inactive). For `COc1ccc(C2CC(c3ccccc3)=NN2C(=O)COC(=O)COc2ccccc2)cc1` (centres undefined), the max response, negative = inhibition was -2.07% (inactive). In the case of `COc1ccc(-n2c(C)cc(C(=O)COC(=O)c3cc(OC)c(OC)cc3NC(=O)c3cccs3)c2C)cc1`, the max response, negative = inhibition is reported as -3.08% (inactive). `COc1ccc2[nH]c(=S)cc(C)c2c1` was tested, and the Potency was 4.74 µM (active). `COc1ccc(/C=N/N=C2/C(=O)Nc3ccccc32)cc1O` was tested, and the Potency was 23.8 µM (active). In the case of `O=C(Nc1ccc(Cl)c(C(F)(F)F)c1)C1Cc2c(-c3ccccc3Oc3ccccc3)ccnc2O1` (centres undefined), the max response, negative = inhibition is reported as -6% (inactive). With `CCOC(=O)[C@]12CCC=C1N(Cc1ccccc1)C(=O)[C@H](CC(=O)N1CCCC1)C2` the max response, negative = inhibition was -1.56% (inactive). In the case of `COc1cccc(OC)c1C(=O)N1CCN(Cc2ccccc2F)CC1`, the max response, negative = inhibition is reported as -14.6% (inactive). For `O=C(CSc1nc2ccccc2o1)N/N=C/c1ccccc1C(=O)O`, the Potency was 26.7 µM (active). In the case of `COc1ccc(OC)c(-n2c(=S)[nH]c3cc(C(=O)N4CCCCC4)ccc3c2=O)c1`, the max response, negative = inhibition is reported as 2.08% (inactive). For `COc1ccc(S(=O)(=O)N(C)C[C@H]2OCc3cnnn3CCCC(=O)N([C@H](C)CO)C[C@H]2C)cc1`, the max response, negative = inhibition was -13.3% (inactive). `CC(C)N1CCc2c(sc(NC(=O)Cc3ccccc3)c2C#N)C1` was tested, and the max response, negative = inhibition was -26% (inactive). For `COc1ccc(C(=O)NCC[N+](C)(C)C)cc1`, the max response, negative = inhibition was 1.35% (inactive). For `Cc1nc2ccccn2c(=O)c1NC(=O)c1ccc(Br)o1`, the max response, negative = inhibition was -0.655% (inactive). With `CC(C)NC(=O)C1(C)CCCCN1Cc1cccc(C(F)(F)F)c1` (centres undefined) the max response, negative = inhibition was -6.04% (inactive). `CCNC(=O)C1(C)CCCN(Cc2noc(-c3ccccc3OC)n2)C1` (centres undefined) was tested, and the max response, negative = inhibition was -4.99% (inactive). For `Cc1ccc(NC(=S)NCCc2ccc(Cl)cc2)c(C)c1`, the max response, negative = inhibition was -3.36% (inactive). In the case of `COc1ccc(NC(=O)CN2C(=O)NC(C)(c3ccccc3)C2=O)cn1` (centres undefined), the max response, negative = inhibition is reported as 2.84% (inactive). With `Cc1cccc(C)c1-n1nnnc1C(CCc1ccccc1)N1CCN(C/C=C/c2ccccc2)CC1` (centres undefined) the max response, negative = inhibition was -10.6% (inactive). `FC(F)(F)c1ccccc1Cc1c(-c2ccccc2)nc2c3ccccc3ccn12` was tested, and the max response, negative = inhibition was 5.06% (inactive). `Cc1sc2ncn(CC(=O)NCCCC(=O)NCc3ccc(F)cc3)c(=O)c2c1C` was tested, and the max response, negative = inhibition was -9.91% (inactive). For `C=CCn1c(=O)c(C(=O)Nc2ncccc2O)c(O)c2ccccc21`, the max response, negative = inhibition was -22.1% (inactive). With `Cc1ccc(C)c(NC(=S)NNC(=S)Nc2ccc(C(C)C)cc2)c1` the Potency was 18.9 µM (active). For `O=S1(=O)CCN(C2CCCCCCCCCCC2)CC1`, the max response, negative = inhibition was -0.289% (inactive). For `CCOc1cc(/C=N/NC(=O)c2ccncc2)cc(Br)c1O`, the max response, negative = inhibition was -2.72% (inactive). With `O=C(NNc1cc(Cl)ccc1Cl)c1cccnc1Cl` the max response, negative = inhibition was 7.67% (inactive). For `CCc1nc2ccc(C(=O)Nc3ccc(OC)c(OC)c3)cn2c1N(C)C(=O)c1cccc(OC)c1`, the max response, negative = inhibition was -6.83% (inactive). In the case of `CC1(c2cccc(Br)c2)NC(=O)N(CC(=O)NCCC2=CCCCC2)C1=O` (centres undefined), the max response, negative = inhibition is reported as -9.46% (inactive). In the case of `CCOC1=C2CN(S(=O)(=O)c3ccc(C)cc3)[C@H](c3cccs3)C[C@H]2[C@H]2C(=O)N(c3ccccc3)C(=O)[C@H]2C1`, the max response, negative = inhibition is reported as -0.0091% (inactive). In the case of `Cc1cc2oc(=O)cc(CN(C)Cc3ccccc3)c2cc1Cl`, the max response, negative = inhibition is reported as -6.49% (inactive). With `COc1ccc(NC(=O)N(C)C[C@H]2Oc3ccc(NC(=O)C4CC4)cc3C(=O)N([C@H](C)CO)C[C@@H]2C)cc1` the max response, negative = inhibition was -15.8% (inactive). For `Nc1[nH]c(=S)nc2nc(-c3ccccc3)c(-c3ccccc3)nc12`, the Potency was 21.2 µM (active). With `COc1ccc(N2C(=O)CC(Sc3n[nH]c(-c4ccc(C)cc4)n3)C2=O)cc1` (centres undefined) the Potency was 18.9 µM (active). `Cc1cccc(-c2cnc(C(O)c3ccc4ccccc4c3)[nH]2)c1` (centres undefined) was tested, and the max response, negative = inhibition was -0.198% (inactive). `CCCCc1c(-c2ccc(Br)cc2)ncn1CCc1ccccc1OC` was tested, and the max response, negative = inhibition was 3.4% (inactive). For `O=C1Nc2ccccc2-n2nnnc2C1N1CCN(c2cccc(C(F)(F)F)n2)CC1` (centres undefined), the max response, negative = inhibition was -6.8% (inactive). In the case of `CCOC(=O)c1sc(=NC(=O)c2ccc(Br)cc2)n(C)c1C`, the max response, negative = inhibition is reported as -3.76% (inactive). `Clc1ccccc1CSc1nnc(-c2ccco2)c(-c2ccco2)n1` was tested, and the Potency was 13.4 µM (active). For `O=C1c2ccccc2C(c2nc3ccccc3[nH]2)N1c1ccccc1` (centres undefined), the max response, negative = inhibition was 3.28% (inactive). In the case of `CCn1cc(C(=O)NCC2COc3ccccc3O2)c2cc(OC)c(OC)cc2c1=O` (centres undefined), the max response, negative = inhibition is reported as -0.135% (inactive). `CCCCCCCCN1C(=O)[C@H](CC(=O)NCC23CC4CC(CC(C4)C2)C3)C[C@@]2(C(=O)OC)CCCCC=C12` was tested, and the max response, negative = inhibition was -9.18% (inactive). With `CC1(C(=O)Nc2ccccc2Br)CCN1C(=O)CC1CC1` (centres undefined) the max response, negative = inhibition was -11.1% (inactive). In the case of `CC(=O)OCC(C)n1c(=O)c2ccccc2n1C(C)=O` (centres undefined), the max response, negative = inhibition is reported as 1.28% (inactive). With `CCOC(=O)C1=CCC2C(=O)N(Cc3ccccc3)C(=O)C12` (centres undefined) the max response, negative = inhibition was -2.51% (inactive). With `COc1ccc(Cl)cc1NC(=O)CCS(=O)(=O)c1cc2c(cc1C)NC(=O)CO2` the max response, negative = inhibition was -11.9% (inactive). `COc1cc(C(O)c2nc(-c3cnn(C)c3)cs2)ccc1F` (centres undefined) was tested, and the max response, negative = inhibition was -2.35% (inactive). For `Cc1cc(C)n2nc(SCC(=O)NC(=O)NCc3ccco3)nc2n1`, the Potency was 16.8 µM (active). In the case of `O=C(CCc1ccc(O)cc1)NN=Cc1cc(Br)ccc1O`, the max response, negative = inhibition is reported as -9.45% (inactive). For `COc1cccc(CNC(=O)[C@@H]2CCCN2C(=O)[C@@H]2CCCN2C(=O)c2ccccc2)c1`, the max response, negative = inhibition was -5.85% (inactive). With `COc1cccc(Nc2nnc(SCC(=O)N3CC(=O)Nc4ccccc43)s2)c1` the Potency was 26.7 µM (active). In the case of `CC(=O)Nc1cnc(-c2ccc(O)cc2C)cn1`, the max response, negative = inhibition is reported as -2.97% (inactive). With `Cc1cc(NC(=O)Nc2ccccc2[N+](=O)[O-])no1` the Potency was 10.6 µM (active).
